Out of some 310,000 compounds screened, about 14,000 (4.5%) showed an effect of 50% or more. The effect is printed as a negative number. What follows is part of a selection rich in strong results, with near analogues and random picks from the rest.
Biological target: human ether-à-go-go-related gene (hERG) potassium channel (human, UniProt Q12809)
Test: primary screen, population patch clamp on CHO cells stably expressing hERG; higher = less effect of the substance
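Also: peak tail current of the secondary pulse compared with the same well before compound.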

Sequence of human ether-à-go-go-related gene (hERG) potassium channel (Q12809 whole entry, looked up): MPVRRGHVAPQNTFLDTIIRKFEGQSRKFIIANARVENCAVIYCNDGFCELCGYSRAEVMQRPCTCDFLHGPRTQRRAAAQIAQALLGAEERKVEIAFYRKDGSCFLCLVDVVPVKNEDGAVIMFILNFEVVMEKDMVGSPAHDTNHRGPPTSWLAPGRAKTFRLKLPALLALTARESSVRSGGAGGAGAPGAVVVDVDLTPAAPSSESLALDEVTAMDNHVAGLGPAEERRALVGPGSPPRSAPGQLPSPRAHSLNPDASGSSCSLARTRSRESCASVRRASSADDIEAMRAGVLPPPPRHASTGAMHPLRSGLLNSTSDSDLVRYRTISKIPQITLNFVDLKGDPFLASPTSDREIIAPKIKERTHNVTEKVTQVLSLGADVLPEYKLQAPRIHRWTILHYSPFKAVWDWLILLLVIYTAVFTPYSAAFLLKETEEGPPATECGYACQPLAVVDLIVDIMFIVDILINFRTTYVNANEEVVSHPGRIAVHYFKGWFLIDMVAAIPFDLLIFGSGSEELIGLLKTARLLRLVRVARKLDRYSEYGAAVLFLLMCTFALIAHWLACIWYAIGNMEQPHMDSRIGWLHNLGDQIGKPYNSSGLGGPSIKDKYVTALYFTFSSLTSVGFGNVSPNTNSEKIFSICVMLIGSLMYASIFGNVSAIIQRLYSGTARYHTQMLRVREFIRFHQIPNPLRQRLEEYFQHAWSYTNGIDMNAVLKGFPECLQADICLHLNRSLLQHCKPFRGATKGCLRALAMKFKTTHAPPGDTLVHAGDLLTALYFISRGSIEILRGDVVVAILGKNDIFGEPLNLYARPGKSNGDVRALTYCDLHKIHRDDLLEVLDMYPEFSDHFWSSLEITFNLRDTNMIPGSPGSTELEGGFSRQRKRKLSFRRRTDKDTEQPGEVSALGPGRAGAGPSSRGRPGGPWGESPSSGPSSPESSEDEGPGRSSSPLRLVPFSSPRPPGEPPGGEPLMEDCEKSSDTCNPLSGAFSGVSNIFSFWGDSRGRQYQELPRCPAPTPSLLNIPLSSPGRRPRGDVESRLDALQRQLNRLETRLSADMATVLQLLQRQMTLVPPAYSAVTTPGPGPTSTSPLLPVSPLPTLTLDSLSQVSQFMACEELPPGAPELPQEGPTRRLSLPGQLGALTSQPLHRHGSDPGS

SMILES | hERG current change (%, negative = inhibition) at 10uM [%]
COc1ccccc1OCCNC(=O)c1cc(F)c(F)cc1Cl | -2.68
Cc1ccc(NC(=O)Nc2cnccn2)cc1 | 5.11
CCOC(=O)C1C(=O)CC(C)(O)C(C(=O)OCC)C1c1ccc([N+](=O)[O-])cc1 (centres unmarked) | -8.06
CCCC(=O)NCCc1nc2ccccc2n1CCC | 1.27
CCN(Cc1ccc2c(c1)OCO2)C(=O)CSc1nc(C)nc2sc(C)c(C)c12 | -5.76
Br.O=C(Cn1c(NCCCO)nc2ccccc21)c1ccc(F)cc1 | -9.54
O=C(O)CCCC(=O)Nc1ccc(N=Nc2ccccc2)cc1 | 14.5
COc1ccc(Cl)cc1-n1c(C)cc(C=O)c1C | 4.29
COc1ccc(C(=O)N2CCN(C(=O)Cc3ccccc3)CC2)cc1.O=C(O)C(=O)O | 0.269
O=C(CN1CCOCC1)Nc1ccccc1 | 13.8
CC1(C)CC(=O)C=C(NCCO)C1 | -0.4
CCOC(=O)c1sc2nc(CN3CCN(c4cccc(C(F)(F)F)c4)CC3)[nH]c(=O)c2c1C | 8.43
COc1ccc(/C=N/NC(=O)c2cccc([N+](=O)[O-])c2)cc1OS(=O)(=O)c1ccc(C)cc1 | -16.1
COc1ccc2ncn(-c3ccccc3)c2c1 | -7.39
CC(=O)NC1CC2CCCC(C1)N2S(=O)(=O)c1ccccc1 (centres unmarked) | 16.3
Cc1cc(C)cc(N(CC(=O)Nc2ccc(C(F)(F)F)cc2)S(=O)(=O)c2c(C)[nH]c(=O)[nH]c2=O)c1 | -88
CCCOc1ccc(NC(=O)CC2C(=O)N(CC)C(=S)N2CCCN2CCN(Cc3ccccc3)CC2)cc1 (centres unmarked) | -50.5
O=C(c1ccco1)N1CCCN(Cc2nc(-c3ccc4c(c3)OCO4)no2)CC1 | -46.1
NC(=O)C1CCN(CC(O)COc2ccc(-c3ccccc3)cc2)CC1 (centres unmarked) | -34.4
CCOC(=O)Cc1csc(NC(=O)/C=C/c2ccc(Cl)cc2)n1 | -9.29
Nc1ccccc1C(=O)N/N=C1/C2CN3CCN(C2)CC1(Cc1ccccc1)C3 | -37.8

SMILES | hERG current change (%, negative = inhibition) at 10uM [%]
COC(=O)c1[nH]c2cc(OC)ccc2c1NC(=O)CCN1CCSCC1 | 7.01
Cn1c(=O)c2c(SCC(=O)N3CCOCC3)nc(-c3ccccc3F)nc2n(C)c1=O | -8.27
COC(=O)C(NC(=O)c1ccc(F)cc1)(Nc1ncc(S(=O)(=O)c2ccc([N+](=O)[O-])cc2)s1)C(F)(F)F (centres unmarked) | -52.9
Cc1ccc(OCCNC(=O)CCNS(=O)(=O)c2ccc(Br)cc2)cc1 | 15.7
COc1ccccc1NC(=S)N1CCN(C/C=C/c2ccccc2)CC1 | -0.974
Cc1ccc(CNC(=O)c2cc(-c3ccccc3C)n(CC3CC(c4cccc([N+](=O)[O-])c4)=NO3)n2)cc1 (centres unmarked) | 13.6
Cl.OC(CN1C2=NCCCN2c2ccccc21)c1ccc2c(c1)OCO2 (centres unmarked) | -70.2
OCCNC(=S)Nc1ccc2c(c1)OCCO2 | 9.32
Cc1ccc(-c2nc(Nc3cccc(O)c3)c3ccccc3n2)cc1 | 11.9
O=C(NNC1CC(=O)N(c2ccc(Br)cc2)C1=O)c1ccccn1 (centres unmarked) | -4.01
COc1cc2ccccc2cc1C(=O)N(CCN(C)C)c1nc2c(F)cccc2s1.Cl | -38.4
CCN(CC)CCCn1c(SCC(=O)Nc2cccc(F)c2)nnc1-c1ccoc1C | -68.2
Cn1c(=NCC(O)COc2ccccc2)sc2ccccc21 (centres unmarked) | -42.7
COCCn1c(-c2ccc(F)cc2)nc2cccnc21 | 12.1
CC(C)C[C@@H](C(=O)NC1CC1)N1C(=O)N2CCc3c([nH]c4ccccc34)[C@@]2(C)C1=O | -15
O=C(CN1CCN(S(=O)(=O)c2ccccc2)CC1)Nc1ccc2c(c1)OCO2 | -44.1
COc1ccc(N2C(=O)C3CCCN3C2c2cc(OC)c(OC)cc2OC)cc1 (centres unmarked) | -4.23
Cc1ccc(CN2C(=O)C(C)Nc3ncnc(N4CCN(c5ccccn5)CC4)c32)cc1.O=C(O)C(F)(F)F (centres unmarked) | -56.1
CCC(c1nnnn1Cc1ccccc1)N1CCN(c2ccccc2)CC1 (centres unmarked) | -8.7
CN(Cc1ccc(F)cc1)C(=O)c1sccc1-c1ccccc1 | 0.217
CCOC(=O)c1c[nH]c2ccc3ccccc3c2c1=O | 13

SMILES | hERG current change (%, negative = inhibition) at 10uM [%]
O=C(NCC(c1cccs1)N1CCOCC1)c1cc([N+](=O)[O-])ccc1Cl (centres unmarked) | -20.5
CCN(Cc1cnn(C)c1)C(=O)c1ccc(OC2CCN(S(=O)(=O)N(C)C)CC2)cc1 | 19.1
O=C(C1CCC1)N1CCN(c2ccc(Cl)cc2)CC1 | -5.33
Cc1ccc(CNc2ncc(-c3ccccc3)n2C)o1.O=C(O)C(=O)O | -37
COc1ccc2c(c1OC)C(=O)OC2c1c(O)nc(SC)n(-c2ccccc2)c1=O (centres unmarked) | -2.74
COCCN(CCOC)C(=O)c1cc2sc3ccccc3c2s1 | -70.6
O=c1c2c3c(sc2n(CCN2CCCCC2)c(=O)n1Cc1ccco1)CCCCC3 | -69.1
COc1ccc(C(=O)C2CCCN(Cc3cccn3-c3ccccn3)C2)cc1F (centres unmarked) | -78.5
Cc1cc2c(=O)n(Cc3ccco3)c(SCC(=O)c3ccc(Cl)s3)nc2s1 | -18.6
COc1ccccc1NC(=O)CSc1nc2c(sc3ccccc32)c(=O)n1CCN(C)C.Cl | 11.5
COc1cc(C2NC(=O)NC(C)=C2C(=O)OCC2CCCO2)cc(OC)c1OC (centres unmarked) | 18.8
COc1ccc(CN2CCC(n3nccc3NC(=O)C3CC3)CC2)c(OC)c1OC | -51.4
CN(C)S(=O)(=O)n1cc(/C=C(\NC(=O)c2ccccc2Cl)C(=O)N2CCOCC2)c2ccccc21 | -7.07
Cn1nc(C(F)(F)F)c(-c2ccccc2)c1NC(=O)c1ccco1 | -3.07
Cc1cc(C)n2nc(C(=O)N3CCCC(Nc4ccc(F)c(F)c4)C3)cc2n1 (centres unmarked) | 5.05
C#CCOCCOCCOCCNc1nc(N2CCN(C(=O)[C@H]([C@@H](C)CC)n3cc([C@@H](N)CO)nn3)CC2)nc(N2CCN(C(=O)[C@H](Cc3ccc(O)cc3)n3cc([C@@H](N)C(C)CC)nn3)CC2)n1.Cl (some centres unmarked) | 0.411
COc1cccc(-c2ccc(NC(=O)C3CCCN(CCCn4nc(C)cc4C)C3)cc2)c1 (centres unmarked) | -66
CCCCc1nc(SCC(=O)Nc2cccc(Cl)c2)n[nH]1 | -4.4
COc1ccc(-c2cc(=NCC(=O)O)c3ccccc3o2)cc1.[O-][Cl+3]([O-])([O-])O | -31.5
N=c1c2c(-c3ccccc3)c(-c3ccccc3)n(Cc3ccco3)c2ncn1Cc1ccco1 | -71.2
CCOc1ccccc1CN1CCN(Cc2c[nH]c3ccccc23)CC1CCO (centres unmarked) | -6.71

SMILES | hERG current change (%, negative = inhibition) at 10uM [%]
Cc1ccc(S(=O)(=O)CCc2nc3ccccc3[nH]2)cc1 | -17.6
COc1c(C)cc(C(=O)C2CCCN(Cc3cnc(C)s3)C2)cc1C (centres unmarked) | -7.68
CC(OC(=O)c1ccc(F)c(S(=O)(=O)N2CCOCC2)c1)C(=O)NCC1CCCCC1 (centres unmarked) | 1.84
COc1cccc2c1C(CO)N1C(C#N)C3CC(C(=O)O)C(C1C2)N3C (centres unmarked) | 12.3
O=C(Nc1ccc(Cl)cn1)c1cccc(S(=O)(=O)N2CCCC2)c1 | -50.9
CC(C)C(=O)NC(c1ccccc1Cl)c1c(O)ccc2ccccc12 (centres unmarked) | 7.79
COc1ccc(-c2cc3c(=O)n(CC(=O)NCCCN4CCC(Cc5ccccc5)CC4)ncn3n2)cc1 | -72.4
O=C(c1cccc(C(F)(F)F)c1)C1CCCN(Cc2ccc(OCCO)cc2)C1 (centres unmarked) | -69.8
COc1ccccc1NC(=O)N1CCN(c2ccc3nnc(-c4ccc(F)cc4)n3n2)CC1 | -68.9
O=C(CN1CCN(c2ccccc2)CC1)Nc1ccc2c(c1)OCCO2 | 5.46
COc1ccc(N2CCC(CNC(=O)Nc3ccc(C)c(C)c3)C2)cc1 (centres unmarked) | 11.4
COc1ccccc1C(=O)Nc1ccnn1C1CCN(CCCC2CCCC2)CC1 | -85.1
O=C(Nc1c2c(nc3ccccc13)CCCC2)c1ccccc1F | -3
CCOC(=O)c1c(NC(=S)Nc2ccc(OC)cc2)sc2c1CCCCC2 | 12.5
CC1CCN(CC(C)CNC(=O)c2cc(-c3ccccn3)nc3ccccc23)CC1 (centres unmarked) | -62.5
CN(CC(=O)Nc1ccc(Cl)c(Cl)c1)Cc1nnc(-c2ccc(F)cc2)o1 | -63.3
COc1ccc(OCC(O)CN2C(=O)c3ccccc3C2=O)cc1 (centres unmarked) | 8.41
COc1ccc(CC(=O)N/N=C/c2cc([N+](=O)[O-])cc(Br)c2O)cc1 | 6.88
CN1OC(COC(=O)c2ccc(Cl)cc2)CC1c1ccccc1 (centres unmarked) | -4.56
CN(c1cccc(NC(=O)c2cccc([N+](=O)[O-])c2)c1)S(C)(=O)=O | 13.1

Reference: paper PMC4336329 (PLoS ONE, 2015)
